Screening data: PubChem, National Center for Advancing Translational Sciences (NCATS)
Compounds with a hit are over-represented: about 2.4% of the library has one in this group of screens.
Pol iota inh: blocks human DNA polymerase iota activity; Q9UNA4; Pol iota fluorescent replication assay, 10 min; Potency, µM (highest dose often 115 µM), inactives show at the top dose activity, negative = inhibition, most hits filed as inhibitors; 1% of 390,000 active
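Pol iota at 10 nM preincubated 15 min with compounds at room temperature; reaction started with fluorescent substrate, 50 nM final. Fluorescence read kinetically at 0 and 10 min; buffer-only wells as negative control.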
WRN helicase inh: blocks human WRN helicase. WRN helicase unwinding, fluorescent forked duplex, kinetic. Potency, µM (highest dose often 114 µM), inactives show top-dose activity change, negative = inhibition, most hits filed as inhibitors. 0.46% of 360,000 active; also: % is scaled to controls: 0 for no effect and ±100 for the full control effect; nearly all actives have a fitted effect of over 55% in size
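Kinetic red-fluorescence monitoring (525/598 nm) tracks WRN helicase activity after 100 nM fluorophore-quencher forked duplex and 2 mM ATP are added to 20 nM enzyme pretreated 15 min at room temperature with compound.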
Pol kappa inh: blocks human DNA polymerase kappa activity; Q9UBT6; purified Pol kappa, fluorescent DNA synthesis assay, 10 min; Potency, µM (doses to about 107 µM), without a hit: at the top dose activity, negative = inhibition, hits mostly inhibitors; 0.53% of 400,000 active; also: % is scaled to controls: 0 for no effect and ±100 for the full control effect
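10 nM Pol kappa preincubated 15 min at room temperature with compounds, then reaction started with substrate at 50 nM final. Fluorescence read kinetically at 0 and 10 min; buffer-only wells served as negative control.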
Pol beta inh: blocks human DNA polymerase beta activity. P06746. Pol beta primer extension/strand displacement, fluorescence kinetic. Potency, µM (highest dose often 114 µM), without a hit: at the highest dose activity change, negative = inhibition, most hits filed as inhibitors. 1.3% of 340,000 active. AID 485314; also: % is scaled to controls: 0 for no effect and ±100 for the full control effect
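Homogeneous kinetic assay of primer extension and strand displacement by 10 nM Pol beta, preincubated 15 min at room temperature with compound before 50 nM substrate (final) was added. Read at 0 and 10 min; four-parameter Hill fit.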
FEN1 inhibitor: blocks human flap endonuclease 1; 0.35% of 390,000 active; Recombinant FEN1 flap cleavage, fluorescence, 15 min; Potency, µM (highest dose often 114 µM), without a hit: top-dose activity change, negative = inhibition, actives largely listed as inhibitors; also: % is scaled to controls: 0 for no effect and ±100 for the full control effect; nearly all actives have a fitted effect of over 65% in size
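Concentration–response screening of FEN1 (10 nM): 15 min compound preincubation at room temperature, reaction started with 50 nM substrate and read at 0 and 15 min. Corrected, normalized data were fitted by a four-parameter Hill equation.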
POLH inh: blocks human DNA polymerase eta activity | 1.2% of 390,000 active | AID 588591 | Potency, µM (top dose mostly 114 µM), for inactives: top-dose activity change, negative = inhibition, actives largely listed as inhibitors | recombinant Pol eta, fluorescent DNA replication assay; also: % is scaled to controls: 0 for no effect and ±100 for the full control effect
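Pol eta at 10 nM preincubated with compounds 15 min at room temperature; reaction started with fluorescent substrate (50 nM final) and read kinetically at 0 and 10 min.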
Numbers without * were called inactive; ! = not active in a repeat; [ ] = dose if it differs, or a comment. Calls follow the shape of the dose curve; as a rule, active = well fitted curve in the direction sought with a large enough effect; inconclusive = small, poorly fitted or top-dose-only effect, or another doubt; inactive = no such curve, though single readings can be large; an effect the other way counts as inactive or inconclusive. Potency is read from the fitted curve at half-maximal effect.

How did O=C(CCC(=O)N1CCN(c2ccc(O)cc2)CC1)c1cccs1 do in these assays?
Pol iota inh: 71µM*; WRN helicase inh: -3%; Pol kappa inh: -12%; Pol beta inh: inconclusive; FEN1 inhibitor: 11%; POLH inh: -21%

What do the screens show for `Cc1cc(NC(=O)c2ccc(S(=O)(=O)N3CCc4ccccc43)cc2)no1`?
Pol iota inh: inconclusive; WRN helicase inh: -4%; Pol kappa inh: -2%[60.1 µM]; Pol beta inh: 50µM*; FEN1 inhibitor: -17%; POLH inh: -20%

How did CC=Cc1cc2c(c(=O)o1)C(=O)C(O)C(C)O2 (configuration not stated) do in these assays?
Pol iota inh: 50µM*; WRN helicase inh: -1%; Pol kappa inh: -27%; FEN1 inhibitor: -6%; POLH inh: inconclusive

How did Nc1cc(N)cc(N)c1 do in these assays?
Pol iota inh: 1.6µM*; Pol kappa inh: inconclusive; FEN1 inhibitor: inconclusive

What do the screens show for `C=CCn1c(SCC(=O)NCC2CCCO2)nc2scc(-c3ccccc3)c2c1=O` (configuration not stated)?
Pol iota inh: -1%; WRN helicase inh: 4%; Pol kappa inh: -5%; Pol beta inh: 2%; FEN1 inhibitor: -2%; POLH inh: -13%

How did COc1ccccc1N1CCN(C(=O)C(C)CS(=O)(=O)c2ccc3c(c2)NC(=O)CS3)CC1 (configuration not stated) do in these assays?
Pol iota inh: 10%; WRN helicase inh: -7%; Pol kappa inh: -4%; Pol beta inh: 8.9µM*; FEN1 inhibitor: -7%; POLH inh: -9%

How did O=C(O)c1ccccc1N/N=C/C1=C(N2CCOCC2)C(=C\c2ccccc2)/CC1 do in these assays?
Pol iota inh: 14µM*; WRN helicase inh: inconclusive; Pol kappa inh: inconclusive; Pol beta inh: inconclusive; FEN1 inhibitor: -1%; POLH inh: 45µM*

Results for CCCS(=O)(=O)N1CCN(S(=O)(=O)c2ccccc2[N+](=O)[O-])CC1 ?
Pol iota inh: 24%; WRN helicase inh: 5%; Pol kappa inh: 5%; Pol beta inh: 3%; FEN1 inhibitor: -1%; POLH inh: 0%

Results for Clc1ccc2c(ccc[n+]2CCC2CCCCC2)c1 ?
Pol iota inh: inconclusive; Pol kappa inh: -22%; FEN1 inhibitor: 0%

Results for O=C(Cc1ccc(-n2cccc2)cc1)NCc1cccs1 ?
Pol iota inh: -29%; WRN helicase inh: -13%; Pol kappa inh: -19%; Pol beta inh: 45µM*; FEN1 inhibitor: -1%; POLH inh: inconclusive

Results for CC1CCc2c(sc(NC(=O)CSc3ncn[nH]3)c2C#N)C1 (configuration not stated) ?
Pol iota inh: 33%; WRN helicase inh: 0%; Pol kappa inh: 2%; Pol beta inh: 3%; FEN1 inhibitor: -6%; POLH inh: -13%

How did CC1(C)C2CC[C@]1(C)[C@@H](O)C2 do in these assays?
Pol kappa inh: -1%[19.4 µM]

How did Cc1cccc(CSc2nc3c(sc4ccccc43)c(=O)n2CCC(=O)NC(C)C)c1 do in these assays?
Pol iota inh: 24%; Pol kappa inh: -2%; Pol beta inh: 25µM*; FEN1 inhibitor: -3%; POLH inh: -22%

What do the screens show for `COc1ccc(C=NNc2ccc(S(=O)(=O)Nc3ccccc3C(=O)O)cc2[N+](=O)[O-])c(OC)c1`?
Pol iota inh: inconclusive; WRN helicase inh: inconclusive; Pol kappa inh: inconclusive; FEN1 inhibitor: 22µM*; POLH inh: 50µM*

What do the screens show for `CN1C(=O)S/C(=C/c2cccn2-c2cccc(C(=O)O)c2)C1=O`?
Pol iota inh: inconclusive; WRN helicase inh: -6%[11.6 µM]; Pol kappa inh: -32%; Pol beta inh: inconclusive; FEN1 inhibitor: -22%; POLH inh: 50µM*

Results for N#Cc1cccc(N=c2ssnc2Cl)c1 ?
Pol iota inh: 70%; WRN helicase inh: 25µM*; Pol kappa inh: -4%; Pol beta inh: 1%; FEN1 inhibitor: 2%; POLH inh: -17%

Results for O=C(O)CCc1ccc(-c2ccccc2)n1CC(=O)O ?
Pol iota inh: inconclusive; WRN helicase inh: -1%; Pol kappa inh: -18%; Pol beta inh: -13%; FEN1 inhibitor: -6%; POLH inh: 1%

How did CCOCc1nnc(NC(=O)c2ccco2)s1 do in these assays?
Pol iota inh: 11%; WRN helicase inh: -3%; Pol kappa inh: -7%; Pol beta inh: 4%; FEN1 inhibitor: 12%; POLH inh: -18%

What do the screens show for `CCN(CC)C(=O)CSc1nc2ccccc2c(=O)n1-c1cccc(OC)c1`?
Pol iota inh: 11%; WRN helicase inh: -5%; Pol kappa inh: -5%; Pol beta inh: 5%; FEN1 inhibitor: 5%; POLH inh: -4%

What do the screens show for `O=C(CCCN1C(=O)/C(=C\c2ccccc2)SC1=S)Nc1ccc(C(=O)O)cc1`?
Pol iota inh: inconclusive; WRN helicase inh: -7%; Pol kappa inh: -18%; Pol beta inh: -15%; FEN1 inhibitor: -1%; POLH inh: inconclusive

What do the screens show for `CCOC(=O)/C(C#N)=C\c1ccc(O)c(OC)c1`?
Pol iota inh: 72%; WRN helicase inh: 0%; Pol kappa inh: -11%; Pol beta inh: -1%; FEN1 inhibitor: -1%; POLH inh: -20%

What do the screens show for `COc1ccc(C)cc1NC(=O)CCn1nc(C)cc1C`?
Pol iota inh: inconclusive; Pol kappa inh: 17%; Pol beta inh: inconclusive; FEN1 inhibitor: -6%; POLH inh: -19%

Results for CC1=C(C(=O)O)N2C(=O)C(NC(=O)c3c(F)cccc3F)C2SC1 (configuration not stated) ?
Pol iota inh: -6%; WRN helicase inh: 3%; Pol kappa inh: -13%; FEN1 inhibitor: 4%; POLH inh: -2%

Results for COc1ccc(OC)c(CNC(=O)c2ccccc2NC(=O)c2nsc3ccccc23)c1 ?
Pol iota inh: -19%; Pol kappa inh: -11%[60.1 µM]; Pol beta inh: 32%; FEN1 inhibitor: 3%; POLH inh: 10%

Results for CCC(C)Sc1oc(-c2ccco2)nc1S(=O)(=O)c1ccc(Cl)cc1 (configuration not stated) ?
Pol iota inh: inconclusive; Pol kappa inh: 0%; Pol beta inh: 1%; FEN1 inhibitor: 3%; POLH inh: -1%

How did O=C(C[N+]1(CC(O)c2ccccc2)CCCCC1)c1ccccc1 (configuration not stated) do in these assays?
Pol iota inh: -21%; Pol kappa inh: -11%; FEN1 inhibitor: 45%

Results for CC1(S(=O)(=O)O)CC(=O)c2ccccc2C1=O (configuration not stated) ?
Pol iota inh: 6.3µM*; WRN helicase inh: -10%[11.6 µM]; Pol kappa inh: -16%; Pol beta inh: inconclusive; FEN1 inhibitor: inconclusive; POLH inh: inconclusive
